PPARg SRC2 recr – agonists of SRC-2 recruitment by human PPARgamma | actives 0.34% (n = 200,000) | PPARgamma LBD-SRC-2 recruitment, biochemical | P37231 | activation, % at 8 µM; in the data active = activation above about 22%;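 note: 0% = vehicle and 100% = reference agonist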
Target sequence (P37231 whole entry, looked up, the tested form may be a part): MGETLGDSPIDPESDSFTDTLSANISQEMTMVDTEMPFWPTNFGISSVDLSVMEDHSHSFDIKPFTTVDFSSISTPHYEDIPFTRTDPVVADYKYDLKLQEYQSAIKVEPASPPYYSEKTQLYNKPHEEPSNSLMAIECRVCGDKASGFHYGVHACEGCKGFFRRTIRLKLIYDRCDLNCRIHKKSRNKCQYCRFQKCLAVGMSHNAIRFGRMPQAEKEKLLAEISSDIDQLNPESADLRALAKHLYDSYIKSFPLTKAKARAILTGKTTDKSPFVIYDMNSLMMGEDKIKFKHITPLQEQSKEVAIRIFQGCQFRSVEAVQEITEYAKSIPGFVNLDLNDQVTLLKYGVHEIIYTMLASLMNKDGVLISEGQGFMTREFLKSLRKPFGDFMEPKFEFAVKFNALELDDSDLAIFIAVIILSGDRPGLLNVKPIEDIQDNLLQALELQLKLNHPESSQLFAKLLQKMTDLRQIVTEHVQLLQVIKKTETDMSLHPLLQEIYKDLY
SRC3 TRFRET art – TR-FRET artefact, counter-screen to PPARgamma/SRC-3 agonist assay | PPARgamma/SRC-3 format; stronger effect = higher value | TR-FRET ratio at 8 µM | actives 0.39% (n = 99,000) | AID 1048
PPARg SRC1 recr – PPARgamma-driven SRC-1 recruitment agonism; P37231; PPARgamma-SRC-1 coactivator recruitment biochemical assay; activation, % at 8 µM; actives 0.41% (n = 200,000); AID 631; in the data active = activation above about 19%;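 note: 0% = DMSO and 100% = reference agonist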
SRC2 TRFRET art – TR-FRET artefact, counter-screen to PPARgamma/SRC-2 agonist assay | TR-FRET ratio at 8 µM | stronger effect = higher value | actives 0.4% (n = 200,000)
SRC1 TRFRET art – counter-screen for PPARgamma SRC-1 recruitment agonists: TR-FRET artefact; TR-FRET detection artefact counter-screen, emission ratio; stronger effect = higher value; TR-FRET ratio at 8 µM; actives 0.34% (n = 99,000); AID 1051; in the data active = TR-FRET ratio above about 2300
PPARg SRC3 recr – promotes SRC-3 coactivator recruitment by human PPARgamma | P37231 | biochemical PPARgamma/SRC-3 coactivator recruitment assay | actives 0.26% (n = 200,000) | activation, % at 8 µM; in the data active = activation above about 23%;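 note: 0% = DMSO and 100% = reference agonist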
Active calls of the source: *. Compounds with a hit are over-represented: about 0.9% of the library has one in this group of screens. Cut-off read from the data, not from the text of the source, unless noted: active = TR-FRET ratio above about 2000; inactive = the rest.

What do the screens show for `O=C(C1CCCN(S(=O)(=O)c2ccc(F)cc2)C1)N(Cc1cccs1)C1CC1` (configuration not stated)?
PPARg SRC2 recr: 12; SRC3 TRFRET art: 1816; PPARg SRC1 recr: 7; SRC2 TRFRET art: 1524; SRC1 TRFRET art: 2408*; PPARg SRC3 recr: 2

Results for CC(C)CCNC(=O)C(c1cccnc1)N(CCc1ccccc1)C(=O)Cn1nnc2ccccc21 (configuration not stated) ?
PPARg SRC2 recr: -1; PPARg SRC1 recr: -2; SRC2 TRFRET art: 1433; PPARg SRC3 recr: -7

How did CCOC(=O)C(NCc1ccc(OC)cc1)(NC(C)=O)C(F)(F)F (configuration not stated) do in these assays?
PPARg SRC2 recr: 2; SRC3 TRFRET art: 1458; PPARg SRC1 recr: -4; SRC2 TRFRET art: 1516; SRC1 TRFRET art: 1662; PPARg SRC3 recr: -3

How did CCOc1cccc(C(=O)Nc2nc(-c3ccc(S(=O)(=O)N4CCOCC4)cc3)cs2)c1 do in these assays?
PPARg SRC2 recr: 18; PPARg SRC1 recr: 14; SRC2 TRFRET art: 2173*; PPARg SRC3 recr: 19

Results for CNC(=S)N(Cc1ccc2c(c1)OCO2)C1CC(=O)N(c2ccccc2)C1=O (configuration not stated) ?
PPARg SRC2 recr: 4; SRC3 TRFRET art: 1733; PPARg SRC1 recr: 8; SRC2 TRFRET art: 1445; SRC1 TRFRET art: 2031; PPARg SRC3 recr: 3

Results for COc1ccc(S(=O)(=O)N2CCC(N3CCN(Cc4ccccc4)CC3)CC2)cc1 ?
PPARg SRC2 recr: -3; SRC3 TRFRET art: 1572; PPARg SRC1 recr: -3; SRC2 TRFRET art: 1489; SRC1 TRFRET art: 1599; PPARg SRC3 recr: -4

How did CCOc1ccc(N2CC(C(=O)Nc3ccccc3N3CCOCC3)CC2=O)cc1 (configuration not stated) do in these assays?
PPARg SRC2 recr: 5; PPARg SRC1 recr: 5; SRC2 TRFRET art: 1634; PPARg SRC3 recr: 7

Results for Cn1c(=O)cc(SCC(=O)NCCC2=CCCCC2)c2ccc(Cl)cc21 ?
PPARg SRC2 recr: -6; SRC3 TRFRET art: 1608; PPARg SRC1 recr: -4; SRC2 TRFRET art: 1438; SRC1 TRFRET art: 1403; PPARg SRC3 recr: 0

What do the screens show for `Cc1ccc2nc(N3CCN(C)CC3)c(C#N)cc2c1`?
PPARg SRC2 recr: -4; PPARg SRC1 recr: 3; SRC2 TRFRET art: 1378; PPARg SRC3 recr: -2

What do the screens show for `CC(=O)c1cccc(NC(=O)C(CC(C)C)NC(=O)C2CCCCC2)c1` (configuration not stated)?
PPARg SRC2 recr: -3; SRC3 TRFRET art: 1704; PPARg SRC1 recr: -7; SRC2 TRFRET art: 1421; SRC1 TRFRET art: 1779; PPARg SRC3 recr: -1

Results for CC(C)C(=O)NC(=S)Nc1ccc(S(=O)(=O)Nc2nccs2)cc1 ?
PPARg SRC2 recr: 9; SRC3 TRFRET art: 1730; PPARg SRC1 recr: 4; SRC2 TRFRET art: 1735; SRC1 TRFRET art: 2318*; PPARg SRC3 recr: 4

How did O=C(CSc1nnc(-c2ccc(F)cc2)c2ccccc12)Nc1c(F)cccc1F do in these assays?
PPARg SRC2 recr: 17; SRC3 TRFRET art: 1547; PPARg SRC1 recr: 8; SRC2 TRFRET art: 1603; SRC1 TRFRET art: 1814; PPARg SRC3 recr: -1

Results for O=C(C[n+]1ccn(CCCNP2(=O)C=C(c3ccccc3)OC(c3ccccc3)=C2)c1)c1cccs1 ?
PPARg SRC2 recr: -2; SRC3 TRFRET art: 1363; PPARg SRC1 recr: 5; SRC2 TRFRET art: 1449; SRC1 TRFRET art: 1637; PPARg SRC3 recr: -1

What do the screens show for `COc1cc(OC)c(N(C)S(=O)(=O)c2cccc(C(=O)OCC(=O)NCc3ccco3)c2)cc1Cl`?
PPARg SRC2 recr: 2; SRC3 TRFRET art: 1603; PPARg SRC1 recr: 0; SRC2 TRFRET art: 1586; SRC1 TRFRET art: 1939; PPARg SRC3 recr: 4

Results for Cc1ccccc1C(=O)c1cccn1CC(=O)NCCC1=CCCCC1 ?
PPARg SRC2 recr: -3; SRC3 TRFRET art: 1388; PPARg SRC1 recr: 8; SRC2 TRFRET art: 1513; SRC1 TRFRET art: 2753*; PPARg SRC3 recr: 2

How did Cc1ccn(-c2cc(O)c(-n3ccc(C)n3)cc2O)n1 do in these assays?
PPARg SRC2 recr: 5; SRC3 TRFRET art: 1700; PPARg SRC1 recr: 14; SRC2 TRFRET art: 1631; SRC1 TRFRET art: 1961; PPARg SRC3 recr: 5

What do the screens show for `N#Cc1cccc(NC(=O)COC(=O)c2ccccc2Sc2ccccc2C#N)c1`?
PPARg SRC2 recr: 3; SRC3 TRFRET art: 2131*; PPARg SRC1 recr: -3; SRC2 TRFRET art: 1920; SRC1 TRFRET art: 1775; PPARg SRC3 recr: 2

What do the screens show for `N#Cc1c(SCC(N)=O)nc2c(c1-c1ccc(OCc3ccccc3)cc1)CCCC2`?
PPARg SRC2 recr: 9; PPARg SRC1 recr: 63*; SRC2 TRFRET art: 1578; PPARg SRC3 recr: 71*

What do the screens show for `Nc1nc(C2CCCN2S(=O)(=O)c2ccc(Cl)cc2)cs1` (configuration not stated)?
PPARg SRC2 recr: 7; PPARg SRC1 recr: 21*; SRC2 TRFRET art: 1686; PPARg SRC3 recr: 5

What do the screens show for `COC(=O)c1ccc(N2CCN(C)CC2)c(NC(=O)c2cc3ccccc3o2)c1`?
PPARg SRC2 recr: -7; PPARg SRC1 recr: -3; SRC2 TRFRET art: 1388; PPARg SRC3 recr: -8

What do the screens show for `CSc1ccc(C(=O)C2CCCN(C(=O)c3cc4cc(F)ccc4[nH]3)C2)cc1` (configuration not stated)?
PPARg SRC2 recr: 9; SRC3 TRFRET art: 2454*; PPARg SRC1 recr: 9; SRC2 TRFRET art: 2021*; SRC1 TRFRET art: 2545*; PPARg SRC3 recr: 2

What do the screens show for `O=C(CCCCN1CCCCC1)c1ccc2c(c1)Cc1ccccc1-2`?
PPARg SRC2 recr: 0; SRC3 TRFRET art: 1616; PPARg SRC1 recr: -11; SRC2 TRFRET art: 1567; SRC1 TRFRET art: 1637; PPARg SRC3 recr: -2

How did COc1ccc(OC)c2c1sc(=NC(=O)C(C)(C)C)n2C do in these assays?
PPARg SRC2 recr: 121*; PPARg SRC1 recr: 4; SRC2 TRFRET art: 4080*; PPARg SRC3 recr: 32*

What do the screens show for `Cc1cccc(N(CC(=O)N2CCN(c3ccc(F)cc3)CC2)S(C)(=O)=O)c1C`?
PPARg SRC2 recr: 0; SRC3 TRFRET art: 1507; PPARg SRC1 recr: 29*; SRC2 TRFRET art: 1524; SRC1 TRFRET art: 2469*; PPARg SRC3 recr: 2

How did COc1ccc(C2C(C(C)=O)=C(O)C(=O)N2c2nccs2)cc1OC (configuration not stated) do in these assays?
PPARg SRC2 recr: 5; SRC3 TRFRET art: 1778; PPARg SRC1 recr: 11; SRC2 TRFRET art: 1460; SRC1 TRFRET art: 2238; PPARg SRC3 recr: 1

How did CS(=O)(=O)c1nc(-c2ccccc2)cc(-c2ccccc2)c1C#N do in these assays?
PPARg SRC2 recr: -2; PPARg SRC1 recr: 6; SRC2 TRFRET art: 1773; PPARg SRC3 recr: -2

What do the screens show for `O=C(NCc1ccco1)c1c2c(nc3ccccc13)CCC2`?
PPARg SRC2 recr: 2; SRC3 TRFRET art: 1542; PPARg SRC1 recr: 6; SRC2 TRFRET art: 1431; SRC1 TRFRET art: 1760; PPARg SRC3 recr: -4

Results for CCC(C)NC(=O)Cc1c(OC)ccc2cc(Br)ccc12 (configuration not stated) ?
PPARg SRC2 recr: 14; SRC3 TRFRET art: 1936; PPARg SRC1 recr: 19; SRC2 TRFRET art: 2014*; SRC1 TRFRET art: 2168; PPARg SRC3 recr: 8

Results for Cc1nc(SCC(=O)NC(C)c2ccccc2)c2oc3ccccc3c2n1 (configuration not stated) ?
PPARg SRC2 recr: 6; PPARg SRC1 recr: 6; SRC2 TRFRET art: 1582; PPARg SRC3 recr: 4
